Screening data: PubChem, Sanford-Burnham Center for Chemical Genomics
CYP2C9 act: human CYP2C9 activators, primary screen, biochemical, luminescence | actives 1.4% (n = 96,000) | activation factor at 5 µM | recombinant CYP2C9, luciferin-H conversion; active compounds read high; factor 1 = untreated enzyme, 0 = blocked | AID 1024, 2008 | Cytochrome P450 2C9 (Homo sapiens), P11712;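 active means activation factor of 2 or more for CYP2C9 at a 5 µM dose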;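 further: 0 = sulfaphenazole-blocked wells and 1 = vehicle-only wells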
CYP2C9 inhib: blockers of cytochrome P450 2C9 activity – biochemical, luminescence, ADME assay, primary screen. inhibition, % at 5 µM. actives 20% (n = 96,000). P11712. CYP2C9 Supersomes, luciferin-H conversion. AID 777, 2007;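 active means blocking of liver enzyme CYP2C9 beyond about 50% at 5 µM, limit read from the data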
PLAP act: PLAP enzyme activators, biochemical, luminescence, HTS | purified PLAP enzyme, luminescent substrate read-out; active compounds read high | activation fold at 20 µM | actives 1.2% (n = 96,000); in the data active means activation fold above about 2
Target sequence (P05187 whole entry, looked up): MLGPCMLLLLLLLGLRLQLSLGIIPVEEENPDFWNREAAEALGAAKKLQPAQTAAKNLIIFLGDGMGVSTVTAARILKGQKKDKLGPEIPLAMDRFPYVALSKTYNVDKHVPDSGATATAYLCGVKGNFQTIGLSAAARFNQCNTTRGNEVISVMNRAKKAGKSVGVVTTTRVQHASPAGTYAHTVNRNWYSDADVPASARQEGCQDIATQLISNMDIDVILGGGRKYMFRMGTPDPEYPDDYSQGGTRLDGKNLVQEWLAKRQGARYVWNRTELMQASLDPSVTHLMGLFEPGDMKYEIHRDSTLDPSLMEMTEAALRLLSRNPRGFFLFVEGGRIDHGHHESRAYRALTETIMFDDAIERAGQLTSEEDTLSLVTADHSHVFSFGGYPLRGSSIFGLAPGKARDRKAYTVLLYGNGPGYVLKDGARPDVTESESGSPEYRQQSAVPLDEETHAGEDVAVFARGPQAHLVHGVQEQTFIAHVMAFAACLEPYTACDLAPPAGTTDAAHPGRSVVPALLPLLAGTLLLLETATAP
CYP2C19 activ: human CYP2C19 activators, primary screen, biochemical, luminescence; recombinant CYP2C19, luciferin-H EGE luminescence; active compounds read high; 0 = fully inhibited enzyme, 1 = untreated enzyme; AID 1025, 2008; 96,000 tested, under 10 active; Cytochrome P450 2C19 (Homo sapiens), P33261; activation factor at 5 µM;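 active means activation factor of at least 2 at 5 µM in the primary screen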;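 further: 0 = wells with 2.5 mM tranylcypromine and 1 = vehicle-only wells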
CYP2C19 inh: blockers of cytochrome P450 2C19 activity – biochemical, luminescence, ADME assay, primary screen. CYP2C19 Supersomes, luciferin-H EGE luminescence, 30 min. inhibition, % at 5 µM. actives 21% (n = 96,000);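 active means CYP2C19 inhibition above a set limit at 5 µM in the primary screen, cut at about 50% in these data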;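 further: plate controls were negative control wells for no effect and 2.5 mM tranylcypromine positive control for full effect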
Numbers without * were called inactive; . = no result given. Hits are enriched below; roughly 31% of the tested compounds scored in any of these assays.

SMILES	CYP2C9 act	CYP2C9 inhib	PLAP act	CYP2C19 activ	CYP2C19 inh
CCc1nnc(NC(=O)CSc2nnc(-c3ccccc3OC)n2-c2ccc(C)cc2)s1	0.3	71.6*	1.3	0.2	77.4*
CN(Cc1cc2ccccc2[nH]c1=O)S(=O)(=O)c1ccccc1	0.5	45.1	0.9	0.2	78.7*
CCOC(=O)N1CCN(CC(=O)c2c[nH]c3ccc(F)cc23)CC1	0.5	51.0*	1.1	0.5	46.3
CCOC(=O)c1sc2ncnc(N3CCN(C(=O)OCC)CC3)c2c1C	0.2	75.8*	1.5	0.6	36.9
O=C(CSc1ncccc1C(=O)O)NCCC1=CCCCC1	0.9	5.8	1	1	0.2
COc1ccc(OC)c(NC(=O)C2CCN(S(=O)(=O)c3cccs3)CC2)c1	1.1	-7.3	1	1.1	-10.2
Clc1ccc(OCCn2cnc3ccccc32)cc1	0.2	76.9*	1	0.2	83.5*
COc1ccc(CN(C(=O)CN2C(=O)C(C)Oc3ccccc32)C2CCCC2)c(OC)c1 (stereo not given)	0.1	87.7*	1.6	0.2	81.0*
CCOC(=O)Cc1csc(NC(=O)c2c(-c3ccccc3)noc2C)n1	0.2	83.0*	1	0.2	82.0*
CCOc1ccc(CNC(=S)N/N=C\c2ccc([N+](=O)[O-])cc2)cc1	0.7	30.0	.	0.7	31.2
O=C(CN1C(=O)c2ccccc2C1=O)Nc1ccccc1C(=O)N1CCCC1	1	-4.1	1	1	4.8
O=C(/C=C/c1cccs1)Nc1nc(-c2ccccc2)cs1	0.2	85.0*	0.8	0.3	70.2*
Cc1cc(N(C(=O)c2ccco2)C(C(=O)NC2CCCCC2)c2ccccc2)ccc1-n1cnnn1 (stereo not given)	0.1	91.5*	1.6	0.4	55.8*
CCOc1ccc(-c2nc(N)ncc2Oc2ccccc2Br)c(O)c1	0.9	6.1	0.9	0.8	16.7
COc1ccc(NS(=O)(=O)c2ccc3oc(Nc4ccc5c(c4)OCCO5)nc3c2)cc1	0	96.3*	1.1	0.5	51.3*
O=C(NCc1ccc2c(c1)OCO2)C(c1ccco1)N(C(=O)c1csnn1)c1ccccc1 (stereo not given)	0.8	15.8	0.9	0.3	74.7*
CC(C(=O)NCCC1=CCCCC1)N1C(=O)c2ccccc2C1=O (stereo not given)	0.8	22.6	1.1	0.8	22.8
COc1cccc(Oc2cncnc2-c2ccc(OC)cc2O)c1	0	99.1*	1.2	0	98.3*
Cc1ccc(C)c(NC(=S)N2CCC(c3nc4ccccc4s3)CC2)c1	0.5	48.3	1.3	0.6	37.4
COCCCn1c(C)nc2c(c1=O)c1nc3ccccc3nc1n2CCc1ccccc1	0.2	79.6*	1.2	0.7	29.2
O=C(c1cc2ccccc2c(=O)o1)N1CCc2ccccc2C1	2.5*	-150.2	1	0.6	44.4
CCOC(=O)C(NC(=O)CC)(Nc1ccc(S(=O)(=O)Nc2cc(C)on2)cc1)C(F)(F)F (stereo not given)	0.7	29.7	1	1	3.1
CC1(C)CC(=O)C2=C(C1)N(CC1CCCO1)C(=O)C2(NC(=O)c1cccnc1)C(F)(F)F (stereo not given)	0.9	12.2	1.5	1	-2.7
CCOC(=O)c1[nH]c2ccc(OC)cc2c1NC(=O)CN1CCC2(CC1)OCCO2	0.9	11.9	1.4	0.6	35.2
CCOc1ccc2nc(NC(=S)N(C)C)sc2c1	0.7	34.6	1.3	0.7	28.4
SMILES	CYP2C9 act	CYP2C9 inhib	PLAP act	CYP2C19 activ	CYP2C19 inh
O=C1CSC(=S)N1Cc1cccnc1	0.2	76.5*	1.9	0.5	52.9*
NC(=O)NCc1ccc(Cl)cc1	1	-4.9	0.9	1.1	-12.7
CC(C)(C)c1nc2c(C#N)c(-c3ccc(Cl)cc3)ccn2n1	0.2	84.5*	1.7	0.3	67.1*
CCN(CC)C(=O)CSc1nnc(COc2ccccc2)n1CC	0.9	13.6	1	0.7	27.9
COC(=O)c1cc(Br)c(=O)n(Cc2ccco2)c1	0.8	24.7	1.1	0.8	23.3
CCOC(=O)CNC(=O)c1sc2ncnc(N3CCc4ccccc4C3)c2c1C	0	97.6*	1.9	0.2	78.8*
O=C(c1c(Cl)cccc1Cl)N1CCN(c2ccccn2)CC1	0.4	63.2*	0.9	0.6	37.4
Cc1nn(C)c(C)c1-c1c(C#N)c(N)nc2c1CCCCCC2	1	2.8	1	1	-4.0
Cc1ccnc(SCc2nc3ccccc3s2)n1	0.7	25.8	1.4	0.1	92.5*
O=C(CN1CCCCC1)Nc1ccccc1NC(=O)CN1CCCCC1	1.1	-9.0	1	1.1	-7.5
O=C(Nc1ccc(Cl)c(Cl)c1)N1CC=CCC1	0.8	22.5	0.9	0.7	32.2
COCCn1cc(C(=O)N2CCC(C)CC2)c2c3ccccc3n(C)c2c1=O	1	3.5	1.5	1.1	-6.7
Cc1nc2ncnn2c(C)c1CCC(=O)N1CCOCC1	1	-2.1	1	1.1	-13.8
CC1=C(C#N)C(NC(=O)c2ccc(C)cc2)(C(F)(F)F)C(=O)N1 (stereo not given)	0.8	16.7	0.9	0.1	91.5*
CCOC(=O)CSC1=NC(=O)/C(=C\c2ccc(Cl)cc2)S1	0.6	38.3	1	0.5	48.1
O=C(Nc1ccc(S(=O)(=O)N2CCN(c3ccccc3)CC2)cc1)c1cccs1	1	2.5	1.2	1	0.7
O=C(CSc1nnc(-c2cccnc2)n1-c1ccccc1)NCc1ccc2c(c1)OCO2	0.8	18.5	0.9	1	-2.2
O=C(Nc1ccc2c(c1)OCCO2)C1CCN(S(=O)(=O)c2cccs2)CC1	0.4	57.9*	1.4	0.3	66.7*
CCOC(=O)N1CCN(C(=O)CSCC(=O)Nc2nc(-c3ccc(C)cc3)cs2)CC1	0.7	29.8	1.3	1.2	-20.4
O=C(C1CCCN(S(=O)(=O)c2cccs2)C1)N1CCC(N2CCCCC2)CC1 (stereo not given)	0.9	7.9	1.5	1.1	-11.3
CCOC(=O)N1CCC(Nc2ccc3nnc(-c4ccccc4)n3n2)CC1	0.1	92.9*	1.6	0	96.3*
CC1=C(C(=O)NC2CCCCC2C)C2(CCC(C)CC2)OC1=O (stereo not given)	0.5	48.5	1	0.1	91.2*
CCCCNC(=O)c1onc(CSc2cccc(Cl)c2)c1C(=O)O	0.2	84.2*	1.1	0.7	28.1
COc1cc(S(=O)(=O)N2CCOCC2)ccc1NC(=O)CSc1nnc(N)s1	0.5	46.8	1	0.9	13.3
O=C(c1ccccc1)c1nnc(-c2ccncc2)o1	0.8	18.8	1.2	0.3	70.6*
